Assay results from the supplement of paper PMC10849652.
Of roughly 7,900 targets only a part is listed; those with a hit were picked by preference. About 0.6% of all pairs of compound and target were hits.

Tests used:
Assay in all cases: log2 fold change, soluble protein after heating vs DMSO (PISA); higher = thermal stabilisation; K562 cells, 10 uM, 30 min; active = over 0.2 and 3.5 SD of the protein, either way, in both replicates (recomputed)
[1] = compound: CC1=C(C=C(C=C1)NC(=O)C2=CC(=CC=C2)C(C)(C)C#N)NC3=CC4=C(C=C3)N=CN(C4=O)C
How it was run: (§1)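 For each measurement, 10 μM compound was applied for 30 min to K562 cells at 2×10^6 cells/mL. Aliquots were heated for 3 min across 48°C-58°C, pooled, and extracted in PBS with 0.5% NP-40 at 4°C; the supernatant after 21,000xg for 90 min was soluble protein. This was quantified by TMTpro 16plex LC-MS/MS with channel sums equalised, and thermal stability was reported relative to control samples from duplicates, on a log2 fold-change scale.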

[2] = compound: CC1=C(C=C(C=C1)NC(=O)C2=CC(=CC=C2)N(C)C)NC(=O)C3=CC=C(C=C3)O
How it was run: as §1

[3] = compound: CC1=CC=C(C=C1)SC2=C3C=C(SC3=CN=C2)C(=O)N
How it was run: as §1

[4] = compound: CC1=NC(=CC=C1)C2=C(N=C(N2)C(C)(C)C)C3=CC4=NC=CN=C4C=C3
How it was run: as §1

[5] = compound: CCCCN(Cc1ccc(C(=O)NO)cc1)C(=O)Nc1ccccc1 [Nexturastat A]
How it was run: as §1

[6] = compound: CCCS(=O)(=O)Nc1ccc(F)c(C(=O)c2c[nH]c3ncc(-c4ccc(Cl)cc4)cc23)c1F [vemurafenib]
How it was run: as §1

[7] = compound: CCCS(=O)(=O)Nc1ccc(F)c(C(=O)c2c[nH]c3ncc(Cl)cc23)c1F
How it was run: as §1

[8] = compound: CCCc1cc(C)[nH]c(=O)c1CNC(=O)c1cc(-c2ccnc(N3CCN(C)CC3)c2)cc2c1cnn2C(C)C
How it was run: as §1

[9] = compound: CCN(CC)Cc1ccc2cc(COC(=O)Nc3ccc(C(=O)NO)cc3)ccc2c1 [givinostat]
How it was run: as §1

[10] = compound: CCN(CCCOc1ccc2c(Nc3cc(CC(=O)Nc4cccc(F)c4)[nH]n3)ncnc2c1)CCOP(=O)(O)O [barasertib]
How it was run: as §1

[11] = compound: CC[C@@H]1C(=O)N(C)c2cnc(Nc3ccc(C(=O)NC4CCN(C)CC4)cc3OC)nc2N1C1CCCC1
How it was run: as §1

[12] = compound: CC[C@@H]1C(=O)N(C)c2cnc(Nc3ccc(C(=O)N[C@H]4CC[C@H](N5CCN(CC6CC6)CC5)CC4)cc3OC)nc2N1C(C)C [volasertib]
How it was run: as §1

[13] = compound: CC[C@H](C)N1C=C(C2=C(C=C(C=C21)C3=CN=C(C=C3)N4CCNCC4)C(=O)NCC5=C(C=C(NC5=O)C)C)C
How it was run: as §1

[14] = compound: CC[C@H](C)[C@@H](C(=O)N[C@@H]([C@@H](C)O)C(=O)N[C@@H](CC(C)C)C(=O)[C@]1(CO1)C)NC(=O)[C@H]([C@@H](C)CC)N(C)C(=O)C [epoxomicin]
How it was run: as §1

[15] = compound: CCn1c(C(=O)N(C2CC2)C2CC2)cc2c3c(ncn3C)c(Nc3cc(C)n(C)n3)nc21
How it was run: as §1

[16] = compound: CCn1cc(-c2ccnc3[nH]c(-c4cccc(CN(C)C)c4)cc23)c(-c2ccc(NC(=O)N(C)C)cc2)n1
How it was run: as §1

[17] = compound: CN(C)CC(=O)Nc1ccc2[nH]c(=O)c3ccccc3c2c1
How it was run: as §1

[18] = compound: CN(CCOC1=CC=C(C=C1)C[C@H]2C(=O)NC(=O)S2)C3=CC=CC=N3 (racemic) [rosiglitazone]
How it was run: as §1

[19] = compound: CN1C2=C(C3=C1C(=O)N(N=C3)CC4=CC(=CC=C4)N)SC(=C2)S(=O)C
How it was run: as §1

[20] = compound: CN1CCC(CNc2ccc3ncc(-c4cccc(OC(F)(F)F)c4)n3n2)CC1
How it was run: as §1

Measured: log2 fold change

BLVRB (UniProt P30043)
UniProt P30043, sequence (P30043 whole entry, looked up): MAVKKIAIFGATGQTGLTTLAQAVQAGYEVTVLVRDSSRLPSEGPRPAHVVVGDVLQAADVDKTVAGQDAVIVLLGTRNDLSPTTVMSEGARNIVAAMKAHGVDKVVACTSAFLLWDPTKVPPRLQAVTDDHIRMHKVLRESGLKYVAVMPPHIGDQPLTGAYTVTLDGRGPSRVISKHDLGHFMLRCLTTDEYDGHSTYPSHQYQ
inactive: [1] 0.094 | [2] -0.023 | [3] -0.025 | [4] 0.027 | [5] -0.014 | [6] 0.069 | [7] 0.063 | [8] 0.037 | [9] 0.03 | [10] 0.025 | [11] 0.008 | [12] 0.046 | [13] 0.012 | [14] 0.161 | [15] 0.023 | [16] -0.078 | [17] 0.014 | [18] 0.017 | [19] -0.049 | [20] 0.127

ATIC (UniProt P31939)
UniProt P31939, sequence (P31939 whole entry, looked up): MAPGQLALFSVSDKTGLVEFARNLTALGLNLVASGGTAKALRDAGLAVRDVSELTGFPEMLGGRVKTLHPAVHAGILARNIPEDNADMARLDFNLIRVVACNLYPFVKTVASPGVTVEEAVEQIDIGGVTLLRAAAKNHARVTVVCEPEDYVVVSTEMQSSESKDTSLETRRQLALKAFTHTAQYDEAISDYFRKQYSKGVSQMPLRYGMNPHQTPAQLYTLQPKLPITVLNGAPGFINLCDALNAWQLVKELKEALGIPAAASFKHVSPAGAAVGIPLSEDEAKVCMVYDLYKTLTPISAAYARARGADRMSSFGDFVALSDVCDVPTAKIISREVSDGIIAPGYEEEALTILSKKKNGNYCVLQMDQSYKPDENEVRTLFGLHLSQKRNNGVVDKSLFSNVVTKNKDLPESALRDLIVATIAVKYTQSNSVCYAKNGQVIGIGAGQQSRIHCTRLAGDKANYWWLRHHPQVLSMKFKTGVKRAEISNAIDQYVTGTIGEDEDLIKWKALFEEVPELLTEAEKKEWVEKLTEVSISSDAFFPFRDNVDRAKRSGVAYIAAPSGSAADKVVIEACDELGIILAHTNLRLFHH
inactive: [1] 0.083 | [2] -0.022 | [3] 0.059 | [4] 0.022 | [5] -0.076 | [6] 0.025 | [7] 0.052 | [8] 0.019 | [9] -0.036 | [10] 0.013 | [11] -0.032 | [12] 0.021 | [13] 0.029 | [14] 0.04 | [15] -0.011 | [16] -0.016 | [17] 0.023 | [18] -0.012 | [19] -0.123 | [20] 0.029

ATP13A2 (UniProt Q9NQ11)
UniProt Q9NQ11, sequence (Q9NQ11 whole entry, looked up): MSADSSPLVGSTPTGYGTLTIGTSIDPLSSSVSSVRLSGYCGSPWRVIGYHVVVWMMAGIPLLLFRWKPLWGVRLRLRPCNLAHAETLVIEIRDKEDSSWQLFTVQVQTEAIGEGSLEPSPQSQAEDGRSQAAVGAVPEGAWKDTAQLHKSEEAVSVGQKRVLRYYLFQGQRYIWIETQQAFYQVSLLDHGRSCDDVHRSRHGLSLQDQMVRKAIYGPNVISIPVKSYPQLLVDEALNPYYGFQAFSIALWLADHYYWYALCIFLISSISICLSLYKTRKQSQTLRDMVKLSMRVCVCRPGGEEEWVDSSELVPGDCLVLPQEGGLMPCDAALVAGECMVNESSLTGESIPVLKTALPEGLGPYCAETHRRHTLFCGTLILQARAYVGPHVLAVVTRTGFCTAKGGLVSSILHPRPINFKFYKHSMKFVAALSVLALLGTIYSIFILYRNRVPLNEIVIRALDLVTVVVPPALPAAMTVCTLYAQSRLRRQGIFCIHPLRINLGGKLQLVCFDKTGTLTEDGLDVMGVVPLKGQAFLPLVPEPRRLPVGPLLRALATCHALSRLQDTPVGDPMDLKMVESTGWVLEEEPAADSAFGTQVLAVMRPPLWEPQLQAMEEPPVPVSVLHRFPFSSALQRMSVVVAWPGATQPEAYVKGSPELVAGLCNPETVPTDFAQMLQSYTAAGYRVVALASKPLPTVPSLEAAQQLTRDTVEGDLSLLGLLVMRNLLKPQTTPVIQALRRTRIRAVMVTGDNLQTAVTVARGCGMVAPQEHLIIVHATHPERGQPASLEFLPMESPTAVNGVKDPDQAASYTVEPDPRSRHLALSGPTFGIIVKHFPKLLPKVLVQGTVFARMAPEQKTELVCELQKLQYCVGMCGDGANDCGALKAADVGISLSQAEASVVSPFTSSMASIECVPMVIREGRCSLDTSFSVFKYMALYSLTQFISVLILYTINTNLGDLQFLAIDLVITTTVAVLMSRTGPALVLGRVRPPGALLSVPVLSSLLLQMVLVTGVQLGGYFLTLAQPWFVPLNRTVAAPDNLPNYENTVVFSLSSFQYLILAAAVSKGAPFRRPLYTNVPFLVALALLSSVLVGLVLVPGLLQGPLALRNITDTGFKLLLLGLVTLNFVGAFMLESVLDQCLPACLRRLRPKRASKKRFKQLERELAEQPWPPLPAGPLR
inactive: [1] 0.017 | [2] 0.009 | [3] 0.035 | [4] 0.055 | [5] 0.001 | [6] 0.085 | [7] -0.037 | [8] 0.014 | [9] -0.044 | [10] -0.052 | [11] -0.141 | [12] -0.103 | [13] -0.074 | [14] 0.003 | [15] 0.012 | [16] -0.031 | [17] -0.002 | [18] 0.066 | [19] 0.058
active: [20] -0.509

BCAP29 isoform 2 (UniProt Q9UHQ4)
inactive: [1] -0.078 | [2] 0.006 | [3] 0.015 | [4] 0.01 | [5] -0.032 | [6] -0.033 | [7] -0.036 | [8] -0.116 | [9] -0.075 | [10] 0.025 | [11] 0.022 | [12] 0.085 | [13] -0.072 | [14] -0.096 | [15] 0.082 | [16] -0.011 | [17] -0.008 | [18] 0.045 | [19] -0.044 | [20] 0.05

ATP6V1C1 (UniProt P21283)
inactive: [1] 0.004 | [2] -0.037 | [3] -0.024 | [4] -0.033 | [5] 0.131 | [6] -0.018 | [7] 0.057 | [8] 0.026 | [9] 0.031 | [10] 0.062 | [11] 0.027 | [12] -0.196 | [13] 0.066 | [14] 0.064 | [15] -0.022 | [17] -0.008 | [18] 0.032 | [19] 0.069
active: [16] -0.282 | [20] 0.377

BUB1B isoform 3 (UniProt O60566)
active: [12] -0.66
inactive: [1] 0.004 | [2] -0.031 | [3] 0.059 | [4] -0.014 | [5] 0.087 | [6] 0.058 | [7] 0.14 | [8] 0.043 | [9] 0.118 | [10] 0.034 | [11] -0.127 | [13] 0.056 | [14] 0.02 | [15] -0.055 | [16] 0.043 | [17] 0.065 | [18] 0.089 | [19] 0.013 | [20] -0.078

ABCB6 (UniProt Q9NP58)
UniProt Q9NP58, sequence (Q9NP58 whole entry, looked up): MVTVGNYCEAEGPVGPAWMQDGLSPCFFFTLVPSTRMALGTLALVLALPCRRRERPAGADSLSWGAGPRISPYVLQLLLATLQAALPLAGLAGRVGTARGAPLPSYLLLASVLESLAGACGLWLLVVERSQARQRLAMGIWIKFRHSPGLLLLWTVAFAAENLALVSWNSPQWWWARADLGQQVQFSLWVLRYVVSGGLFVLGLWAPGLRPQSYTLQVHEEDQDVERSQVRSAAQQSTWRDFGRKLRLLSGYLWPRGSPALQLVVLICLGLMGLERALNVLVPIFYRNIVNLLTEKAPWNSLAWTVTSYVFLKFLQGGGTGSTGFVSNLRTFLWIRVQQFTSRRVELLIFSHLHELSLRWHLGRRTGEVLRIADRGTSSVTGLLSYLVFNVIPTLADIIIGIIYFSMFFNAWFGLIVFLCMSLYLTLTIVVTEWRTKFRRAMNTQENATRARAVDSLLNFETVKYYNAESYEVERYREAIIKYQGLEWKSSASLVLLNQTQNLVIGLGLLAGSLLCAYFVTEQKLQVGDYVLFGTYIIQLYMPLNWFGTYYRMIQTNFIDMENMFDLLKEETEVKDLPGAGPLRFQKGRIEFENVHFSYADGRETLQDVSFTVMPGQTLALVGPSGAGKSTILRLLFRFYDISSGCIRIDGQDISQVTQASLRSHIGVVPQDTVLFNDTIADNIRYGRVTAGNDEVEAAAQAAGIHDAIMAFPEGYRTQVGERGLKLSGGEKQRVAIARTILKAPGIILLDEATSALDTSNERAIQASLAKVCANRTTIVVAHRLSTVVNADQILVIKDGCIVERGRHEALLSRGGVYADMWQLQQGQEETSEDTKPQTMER
inactive: [1] 0.085 | [2] -0.084 | [3] 0.019 | [4] 0.019 | [5] 0.001 | [6] 0.073 | [7] -0.022 | [8] -0.041 | [9] -0.002 | [10] 0.008 | [11] -0.131 | [12] -0.051 | [13] 0.001 | [14] -0.009 | [15] 0 | [16] -0.019 | [17] 0.061 | [18] 0.027 | [19] -0.053 | [20] -0.123

ALG5 (UniProt Q9Y673)
inactive: [1] 0.039 | [2] 0.019 | [3] -0.001 | [4] 0.049 | [5] -0.055 | [6] 0.035 | [7] 0.059 | [8] 0.025 | [9] 0.01 | [10] 0.02 | [11] -0.028 | [12] -0.026 | [13] 0.017 | [14] 0.043 | [15] -0.036 | [16] -0.069 | [17] 0.035 | [18] 0.078 | [19] -0.088 | [20] 0.017

ALDH6A1 (UniProt Q02252)
inactive: [1] -0.02 | [2] 0.032 | [3] -0.039 | [4] 0.044 | [5] -0.014 | [6] 0.025 | [7] 0.011 | [8] 0.029 | [9] -0.017 | [10] -0.038 | [11] 0.06 | [12] -0.011 | [13] -0.059 | [14] 0 | [15] 0.028 | [16] -0.06 | [17] -0.033 | [18] 0.093 | [19] -0.068 | [20] -0.004

BTAF1 (UniProt O14981)
UniProt O14981, sequence (O14981 whole entry, looked up): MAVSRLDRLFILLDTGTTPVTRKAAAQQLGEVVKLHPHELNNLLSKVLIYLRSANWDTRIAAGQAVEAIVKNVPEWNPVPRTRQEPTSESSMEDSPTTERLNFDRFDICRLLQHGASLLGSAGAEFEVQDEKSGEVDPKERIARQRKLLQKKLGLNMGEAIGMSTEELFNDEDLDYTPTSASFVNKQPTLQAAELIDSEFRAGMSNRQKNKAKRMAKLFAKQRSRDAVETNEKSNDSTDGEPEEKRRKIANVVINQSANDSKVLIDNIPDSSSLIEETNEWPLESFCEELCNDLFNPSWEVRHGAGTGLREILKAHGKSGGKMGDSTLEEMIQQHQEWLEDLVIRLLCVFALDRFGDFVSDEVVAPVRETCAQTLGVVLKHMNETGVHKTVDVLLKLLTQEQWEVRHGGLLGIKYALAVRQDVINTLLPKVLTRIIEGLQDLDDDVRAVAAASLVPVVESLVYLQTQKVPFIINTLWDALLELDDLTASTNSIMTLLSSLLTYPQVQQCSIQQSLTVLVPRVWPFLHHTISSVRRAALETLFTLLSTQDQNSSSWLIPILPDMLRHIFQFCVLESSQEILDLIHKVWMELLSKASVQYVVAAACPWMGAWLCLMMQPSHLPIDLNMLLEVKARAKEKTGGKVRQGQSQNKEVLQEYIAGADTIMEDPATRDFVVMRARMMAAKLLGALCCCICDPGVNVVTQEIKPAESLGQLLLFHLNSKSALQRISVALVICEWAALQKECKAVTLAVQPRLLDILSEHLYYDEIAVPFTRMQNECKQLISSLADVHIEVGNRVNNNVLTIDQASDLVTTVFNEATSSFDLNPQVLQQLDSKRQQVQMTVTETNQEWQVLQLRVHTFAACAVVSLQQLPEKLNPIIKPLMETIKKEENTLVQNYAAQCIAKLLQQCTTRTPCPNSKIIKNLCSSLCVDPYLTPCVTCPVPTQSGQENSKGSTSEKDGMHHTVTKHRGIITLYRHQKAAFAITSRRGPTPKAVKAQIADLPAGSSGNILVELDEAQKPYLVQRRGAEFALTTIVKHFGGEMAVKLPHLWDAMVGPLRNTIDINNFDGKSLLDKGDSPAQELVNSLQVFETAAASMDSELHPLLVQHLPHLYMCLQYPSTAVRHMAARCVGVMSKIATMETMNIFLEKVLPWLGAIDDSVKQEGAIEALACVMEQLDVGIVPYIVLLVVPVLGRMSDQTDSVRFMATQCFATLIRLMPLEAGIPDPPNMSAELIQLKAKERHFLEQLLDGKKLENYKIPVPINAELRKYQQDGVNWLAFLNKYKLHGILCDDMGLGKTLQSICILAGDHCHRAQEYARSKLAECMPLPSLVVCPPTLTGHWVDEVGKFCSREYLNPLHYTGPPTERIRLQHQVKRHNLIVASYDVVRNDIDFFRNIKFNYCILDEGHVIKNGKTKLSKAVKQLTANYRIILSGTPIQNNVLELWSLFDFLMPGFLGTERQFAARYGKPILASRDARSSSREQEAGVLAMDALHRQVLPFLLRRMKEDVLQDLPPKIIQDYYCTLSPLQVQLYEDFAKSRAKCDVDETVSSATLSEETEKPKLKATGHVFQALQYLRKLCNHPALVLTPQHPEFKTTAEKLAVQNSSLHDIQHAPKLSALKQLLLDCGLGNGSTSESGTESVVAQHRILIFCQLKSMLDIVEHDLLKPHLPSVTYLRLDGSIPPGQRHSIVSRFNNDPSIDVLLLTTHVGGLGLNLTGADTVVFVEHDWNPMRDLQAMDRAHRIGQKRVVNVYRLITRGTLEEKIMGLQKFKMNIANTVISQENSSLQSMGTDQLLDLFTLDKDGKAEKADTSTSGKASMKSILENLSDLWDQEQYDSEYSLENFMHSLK
active: [12] -0.265
inactive: [1] -0.033 | [2] 0.07 | [3] -0.035 | [4] 0.011 | [5] -0.064 | [6] -0.003 | [7] 0.041 | [8] -0.018 | [9] 0.009 | [10] 0.038 | [11] -0.087 | [13] 0.061 | [14] 0.086 | [15] -0.047 | [16] -0.07 | [17] 0.027 | [18] -0.042 | [19] -0.055 | [20] -0.09

ATAD1 (UniProt Q8NBU5)
inactive: [1] 0.019 | [2] -0.034 | [3] 0.012 | [4] -0.012 | [5] -0.305 | [6] 0.076 | [7] 0.022 | [8] 0.045 | [9] 0.046 | [10] 0.055 | [11] -0.008 | [12] -0.127 | [13] 0.056 | [14] 0.065 | [15] -0.013 | [16] -0.027 | [17] 0.064 | [18] 0.021 | [19] -0.033 | [20] -0.046

BLOC1S3 (UniProt Q6QNY0)
inactive: [1] -0.03 | [2] 0.049 | [3] 0.046 | [4] 0.052 | [5] -0.031 | [6] -0.049 | [7] -0.029 | [8] -0.058 | [9] -0.016 | [10] 0.021 | [11] 0.024 | [12] 0.018 | [13] -0.04 | [14] -0.011 | [15] 0.005 | [16] -0.017 | [17] 0.058 | [18] 0.048 | [19] -0.062 | [20] -0.01

ACADM isoform 2 (UniProt P11310)
UniProt P11310, sequence (P11310 whole entry, looked up): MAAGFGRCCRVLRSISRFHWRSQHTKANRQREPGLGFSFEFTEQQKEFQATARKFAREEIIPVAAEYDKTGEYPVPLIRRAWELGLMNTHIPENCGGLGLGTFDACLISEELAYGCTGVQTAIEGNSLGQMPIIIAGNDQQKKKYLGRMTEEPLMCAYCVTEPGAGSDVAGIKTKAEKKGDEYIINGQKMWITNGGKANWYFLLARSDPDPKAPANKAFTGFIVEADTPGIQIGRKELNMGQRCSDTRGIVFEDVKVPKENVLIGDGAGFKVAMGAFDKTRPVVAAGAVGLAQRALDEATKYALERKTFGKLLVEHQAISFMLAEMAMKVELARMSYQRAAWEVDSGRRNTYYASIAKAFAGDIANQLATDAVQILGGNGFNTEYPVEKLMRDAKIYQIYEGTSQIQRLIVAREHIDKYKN
inactive: [1] -0.018 | [2] -0.024 | [3] 0.001 | [4] 0.017 | [5] 0.009 | [6] 0.009 | [7] -0.015 | [8] -0.042 | [9] -0.033 | [10] 0 | [11] -0.045 | [12] -0.03 | [13] -0.015 | [14] 0.015 | [15] 0.014 | [16] -0.042 | [17] -0.024 | [18] 0.008 | [19] -0.078 | [20] -0.011

ATP6V0A1 isoform 3 (UniProt Q93050)
inactive: [1] 0.038 | [2] -0.034 | [3] -0.006 | [4] -0.051 | [5] 0.198 | [6] 0.017 | [7] 0 | [8] 0.032 | [9] 0.031 | [10] 0.006 | [11] -0.056 | [12] 0.174 | [13] -0.01 | [14] 0.044 | [15] 0.034 | [16] -0.054 | [17] -0.009 | [18] -0.017 | [19] 0.239 | [20] -0.137

AP2B1 isoform 2 (UniProt P63010)
inactive: [1] 0.016 | [2] 0.018 | [3] 0.021 | [4] 0.018 | [5] 0.033 | [6] 0.031 | [7] 0.039 | [8] -0.021 | [9] 0.015 | [10] -0.013 | [11] 0.065 | [12] -0.064 | [13] -0.001 | [14] -0.004 | [15] 0.05 | [16] -0.021 | [17] -0.007 | [18] -0.018 | [19] -0.016 | [20] 0.045

ALDH2 (UniProt P05091)
active: [5] -0.264
inactive: [1] 0.089 | [2] 0.03 | [3] 0.039 | [4] 0.029 | [6] 0.044 | [7] -0.011 | [8] -0.012 | [9] 0.016 | [10] 0.003 | [11] -0.025 | [12] 0.06 | [13] -0.009 | [14] -0.038 | [15] -0.017 | [16] -0.042 | [17] 0.029 | [18] 0.058 | [19] -0.048 | [20] -0.006
